Assay outcomes (PubChem)
Pf growth 96h: P. falciparum growth inhibition at 96 hours; 320,000 tested, 6.9% active; AID 504834; Potency, µM (top dose mostly 28.7 µM), usual class: inhibitors; P. falciparum luciferase reporter growth, 96 h
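Two parasite generations (96 h, 37 C, 5% CO2) of compound exposure in infected erythrocytes (0.05% parasitemia, 2% hematocrit). Luciferase-reporter P. falciparum; decreased luminescence indicates inhibited growth, aimed at apicoplast-acting delayed death.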
Cycloheximide cs: counter-screen for Shiga toxin inhibitors: cycloheximide protein synthesis inhibition | cell reporter, cycloheximide protein synthesis inhibition counterscreen | max response, % | 300,000 tested, 12% active | AID 2314; in the data active = max response mostly above about 13%, no sharp cut-off; inactive = mostly below about 14%; note: read at 38.3 µM for the half of the compounds with a filed dose
LmPK inh: LmPK (Leishmania mexicana) enzyme inhibition. Q27686. purified LmPK, Kinase-Glo ATP luminescence, 1 h. Potency, µM (series often up to 57.5 µM), most hits filed as inhibitors. 290,000 tested, 0.37% active
Target sequence (Q27686 whole entry, looked up): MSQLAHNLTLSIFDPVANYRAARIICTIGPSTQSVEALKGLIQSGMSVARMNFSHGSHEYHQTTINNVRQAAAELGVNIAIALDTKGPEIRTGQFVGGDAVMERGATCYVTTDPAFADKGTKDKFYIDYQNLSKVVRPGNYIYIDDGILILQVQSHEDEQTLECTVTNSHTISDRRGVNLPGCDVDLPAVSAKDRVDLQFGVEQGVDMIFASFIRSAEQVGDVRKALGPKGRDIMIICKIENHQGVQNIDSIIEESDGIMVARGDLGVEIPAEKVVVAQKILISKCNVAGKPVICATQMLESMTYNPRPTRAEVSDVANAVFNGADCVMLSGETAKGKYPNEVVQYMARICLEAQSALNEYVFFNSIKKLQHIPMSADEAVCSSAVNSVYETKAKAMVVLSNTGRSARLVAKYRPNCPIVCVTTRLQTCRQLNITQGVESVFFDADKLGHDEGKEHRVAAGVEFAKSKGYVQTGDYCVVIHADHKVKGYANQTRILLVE
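In 50 mM imidazole pH 7.2 with 7 mM MgCl2, LmPK (0.1 nM) turned over PEP (0.5 mM) and ADP (0.1 mM) for 1 h at room temperature. Luciferase read-out of ATP.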
Shiga toxin inh: inhibitors of Shiga toxin in Vero cells; Vero cells, Shiga toxin protein synthesis inhibition reporter; inhibition, % at 38.7 µM; 290,000 tested, 9.2% active; in the data active = inhibition mostly above about 28%, no sharp cut-off; inactive = mostly below about 43%
Pf growth 48h: P. falciparum growth inhibition at 48 hours (one generation) | 310,000 tested, 5.9% active | P. falciparum luciferase growth in erythrocytes, 48 h | Potency, µM (series often up to 28.7 µM), hits mostly inhibitors
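Luciferase-expressing parasites in RBCs, 2% Hct / 0.1% parasitemia final; RPMI 1640 + 0.5% Albumax; 37 C, 5% CO2, one generation; luminescence read-out, lower signal = inhibition.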
A number is an active result; – = inactive; ? = inconclusive; · = not tested or not shown; + = active, no number; [ ] = another dose, or the depositor's remark. A selection: hits, their analogues and other compounds. The true share with any hit is near 22%. Unless noted, calls come from the whole dose curve; as a rule, active = well fitted inhibition curve with a large enough effect; inconclusive = small, poorly fitted or top-dose-only effect, or another doubt; inactive = no such curve, though single readings can be large or run the other way.

SMILES | Pf growth 96h | Cycloheximide cs | LmPK inh | Shiga toxin inh | Pf growth 48h
O=C(NCCc1cccs1)c1ccc(Cl)c(Cl)c1 | – | 44.2 | – | 71.9 | –
Cc1cccc(/C(N)=N/OC(=O)Cc2ccccc2)c1 | ? | 41 | – | 81 | –
COC(=O)C(C)NC(=O)c1cn(-c2ccccc2OC)c(=O)c2ccccc12 (centres undefined) | – | – | – | – | –
N/C(Cc1ccc([N+](=O)[O-])cc1)=N\OC(=O)Cc1ccc(Cl)cc1 | – | – | – | – | –
CC(=O)c1cccc(NS(=O)(=O)c2c(C)noc2C)c1 | ? | – | – | – | –
Cc1ccc(SCCNC(=S)Nc2cc(C)ccc2C)cc1 | 8.3µM | – | – | – | ·
COc1ccccc1NC(=O)Cn1nnc(-c2ccccc2NS(=O)(=O)c2ccccc2)n1 | – | – | – | – | ?
Cn1c(NNC(=O)C(c2ccccc2)c2ccccc2)cc(=O)n(C)c1=O | – | – | – | – | –
CCn1cc(C(=O)NCc2cccnc2)c(=O)c2cc(F)c(N3CCN(C(=O)c4ccco4)CC3)cc21 | · | – | – | – | ?
Cc1ccc(C(=O)N2CCN(S(=O)(=O)c3ccc(C)cc3)CC2)cc1 | 13.1µM | – | – | – | –
Cc1ccc(-n2ncc3c(NCc4ccco4)ncnc32)cc1C | ? | 51 | – | 91 | –
Cc1ccc(Nc2ncnc(-n3cccc3)n2)cc1Cl | – | 32 | – | 80 | –
CC(=O)Nc1ccc(S(=O)(=O)Nc2ccc(-n3cnnn3)cc2)cc1 | ? | · | · | · | –
O=C1C(C=Nc2ccccc2)=C(O)c2ccccc21 | · | 29 | 3.5µM | 173 | –
O=C(COc1ccc(/C=N/NC(=O)c2cc3ccccc3o2)cc1Cl)Nc1ccccc1 | 7.4µM | 47 | – | 62 | 10µM
Cc1ccc(CN2CCC(C(=O)Nc3ccc(Oc4cccnc4)cc3)CC2)cc1 | – | – | – | – | 10µM
COc1ccc(/C=C/C(=O)NCC2COc3ccccc3O2)cc1OC (centres undefined) | – | – | – | – | –
Cc1ccc(C2=CSC3=NNC4(CCCCC4)NN23)cc1 | – | 52.9 | – | 88.1 | –
CCOc1cc(/C=N/NC(=O)c2cc(-c3cccnc3)nc3ccccc23)ccc1O | – | – | – | – | –
O=C(Nc1cccnc1Cl)c1cc([N+](=O)[O-])ccc1Cl | ? | – | – | – | –
O=C(Cc1ccc(Br)cc1)Nc1ccc2[nH]ncc2c1 | – | – | – | · | –
CC(C)NC(=O)c1cc2cc([N+](=O)[O-])ccc2s1 | – | – | – | – | –
CC[n+]1cccc(-c2nc3ccccc3s2)c1 | ? | 39 | – | – | –
Cc1ccccc1/C=c1\s/c(=C\C(=O)C(C)(C)C)[nH]c1=O | ? | 24.1 | – | – | ·
O=C(N/N=C/c1ccc[nH]1)c1c[nH]c2ccccc12 | – | 52 | – | 111 | –
SMILES | Pf growth 96h | Cycloheximide cs | LmPK inh | Shiga toxin inh | Pf growth 48h
O=C(/C=C/c1ccc(S(=O)(=O)N2CCOCC2)cc1)N1CCN(c2ccc(F)cc2)CC1 | ? | – | – | – | 7.4µM
CCN=C1S/C(=C\c2cc(OCC)c(O)cc2Br)C(=O)N1CC | 10.4µM | – | – | – | 11.7µM
CN1CCCCC1c1ccc(-c2cccnc2)nc1 (centres undefined) | – | 16 | – | – | –
CCc1ccc(NC(=O)N(CCCOC(C)C)C2CCN(C(C)=O)CC2)cc1 | – | – | – | – | ?
CC(=O)N1SC(N)=NC1c1ccccc1 (centres undefined) | · | – | – | 64.4 | –
COC(=O)c1cc(CN2CCN(c3ccccc3)CC2)ccc1O | ? | – | – | · | –
COc1ccc(C(NC(=O)/C=C\c2ccco2)c2ccc(OC)c(OC)c2)cc1 (centres undefined) | ? | 25.0 | – | 105.0 | ?
O=c1c2c([nH]c3ccccc13)CCCC2 | 1.9µM | – | – | – | 1.9µM
CCCn1nc(C(=O)Nc2nc3ccccc3[nH]2)c2ccccc2c1=O | ? | – | – | – | 15µM
COc1ccc(CC(=O)Nc2ccc(-c3cn4ccccc4n3)cc2)cc1OC | – | – | – | – | ·
COCCN(C(=O)C1CCCO1)c1c(N)n(CC(C)C)c(=O)[nH]c1=O (centres undefined) | – | · | · | · | –
CCc1c(C)nc(N2CCN(c3ccc(OC)cc3)CC2)[nH]c1=O | – | – | – | – | –
O=C(Nc1cccnc1)/C(N=Nc1cccnc1)=C(\O)c1ccccc1 | ? | – | – | – | ?
O=C1CC(/C=C/c2ccncc2)=Nc2ccccc2N1 | ? | 30 | – | – | –
COCCN(C(=O)COC(=O)c1ccc(C=O)cc1)c1c(N)n(Cc2ccccc2)c(=O)[nH]c1=O | – | – | – | – | –
COc1ccc(-c2nnn(CC(=O)N3CCOCC3)n2)cc1 | – | – | – | – | ·
COc1ccc(C(=O)CC(c2ccccc2)S(=O)(=O)c2ccc(C)cc2)cc1 (centres undefined) | ? | – | – | – | –
Cc1cc(C)cc(CC2CC(=O)N(c3ccc([N+](=O)[O-])cc3)C2=O)c1 (centres undefined) | ? | – | – | – | –
c1ccc(-c2nc3nonc3c3nc4ccccc4n23)cc1 | 13.1µM | – | – | – | –
CC1=CCC2C(=O)N(CCc3c[nH]c4ccccc34)C(=O)C2C1 (centres undefined) | ? | 23.2 | – | + | ?
CSc1nsc(/C=C/Nc2ccc(C)c(C)c2)c1C#N | ? | – | – | 45 | ?
O=C(Nc1sc2c(c1C(=O)NCc1cccnc1)CCCC2)c1ccco1 | ? | – | – | – | ?
COc1ccccc1-c1ccc(SCc2cccc(F)c2)nn1 | – | 30 | – | 66 | –
CCOC(=O)C1CCN(C(=O)C2CCC(=O)N(Cc3cccc(C(F)(F)F)c3)C2)CC1 (centres undefined) | – | 13.6 | – | – | –
COc1cccc(CNC(=O)CCC2CCCN(C(=O)c3cc4ccccc4o3)C2)c1 (centres undefined) | ? | 48 | ? | 68 | –
SMILES | Pf growth 96h | Cycloheximide cs | LmPK inh | Shiga toxin inh | Pf growth 48h
COc1ccc(Cn2ncc3c4sc(C)cc4n(C)c3c2=O)cc1 | · | – | · | – | ·
CCN1CCN(Cc2ccc(NC(=O)c3cc(NC(=O)C(=O)c4c[nH]c5ccccc45)cc(OC)c3)cc2C(F)(F)F)CC1 | 0.13µM | – | – | – | 0.37µM
C/C(CC(=O)Nc1ccc(N(C)C)cc1)=N\NC(=O)c1ccc([N+](=O)[O-])cc1 | – | 18 | – | – | –
Cc1ccc(NC(=O)/C=C/c2ccco2)nc1 | – | 34 | – | 78 | –
O=C(O)COc1ccccc1/C=C1\SC(=O)N(Cc2ccc(F)cc2)C1=O | –[5.75 µM] | – | – | – | –
Cc1nn(C(=O)c2cccs2)c(N)c1-c1ccccc1 | – | 35 | – | 68 | –
